Publication PMC4336329 (PLoS ONE, 2015)
The campaign covered roughly 310,000 compounds. About 14,000 (4.5%) showed an effect of 50% or more. Effects have a minus sign here. The sample as a whole holds a higher share of strong results than the screen did.

Each compound was assayed against human ether-à-go-go-related gene (hERG) potassium channel (human, UniProt Q12809) (assay: primary screen, population patch clamp on CHO cells stably expressing hERG; higher = less effect of the substance).
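Also: peak tail current of the secondary pulse compared with the same well before compound.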

Sequence of human ether-à-go-go-related gene (hERG) potassium channel (Q12809 whole entry, looked up): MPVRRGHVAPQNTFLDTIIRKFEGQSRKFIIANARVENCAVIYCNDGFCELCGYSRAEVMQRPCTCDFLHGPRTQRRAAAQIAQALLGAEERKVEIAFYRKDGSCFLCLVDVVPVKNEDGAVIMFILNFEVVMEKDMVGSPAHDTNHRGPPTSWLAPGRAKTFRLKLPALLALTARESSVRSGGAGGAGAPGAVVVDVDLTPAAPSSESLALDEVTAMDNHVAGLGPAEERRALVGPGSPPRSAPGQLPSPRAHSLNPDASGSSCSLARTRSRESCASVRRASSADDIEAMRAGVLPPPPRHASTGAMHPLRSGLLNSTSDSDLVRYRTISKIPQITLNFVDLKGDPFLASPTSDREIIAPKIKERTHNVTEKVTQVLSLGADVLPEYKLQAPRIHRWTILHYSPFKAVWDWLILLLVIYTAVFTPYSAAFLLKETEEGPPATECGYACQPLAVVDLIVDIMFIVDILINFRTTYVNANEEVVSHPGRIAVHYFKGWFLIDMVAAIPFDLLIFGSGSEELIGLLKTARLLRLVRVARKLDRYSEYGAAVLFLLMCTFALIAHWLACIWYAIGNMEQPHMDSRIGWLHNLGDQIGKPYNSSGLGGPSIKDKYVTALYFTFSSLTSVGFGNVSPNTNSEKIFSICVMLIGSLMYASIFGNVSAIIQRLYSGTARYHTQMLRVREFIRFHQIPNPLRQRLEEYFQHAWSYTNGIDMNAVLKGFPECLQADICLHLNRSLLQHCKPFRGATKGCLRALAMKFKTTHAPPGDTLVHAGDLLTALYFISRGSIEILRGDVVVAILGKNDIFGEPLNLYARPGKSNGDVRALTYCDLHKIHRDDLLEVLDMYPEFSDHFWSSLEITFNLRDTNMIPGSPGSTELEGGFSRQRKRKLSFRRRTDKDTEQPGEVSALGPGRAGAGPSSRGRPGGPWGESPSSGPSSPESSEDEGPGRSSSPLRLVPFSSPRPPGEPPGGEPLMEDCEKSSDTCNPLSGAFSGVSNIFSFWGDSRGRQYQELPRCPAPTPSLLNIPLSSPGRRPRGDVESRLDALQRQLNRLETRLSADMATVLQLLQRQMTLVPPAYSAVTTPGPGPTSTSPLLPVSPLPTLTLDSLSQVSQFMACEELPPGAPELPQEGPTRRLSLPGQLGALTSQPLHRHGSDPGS

SMILES	hERG current change (%, negative = inhibition) at 10uM
CCOC(=O)c1ccc(NC(=S)Nc2ccc3[nH]c(=O)[nH]c3c2)cc1	1.23%
COc1nc2ccccc2nc1N1CCN(C)CC1	-23.9%
O=C(C1CCCN(S(=O)(=O)c2ccc(F)cc2)C1)N1CCCCCC1 (stereo not shown)	-24%
O=C(CN1C(=O)CSc2ccc(S(=O)(=O)N3CCCCC3)cc21)NCc1ccccc1Cl	-15.1%
CN1CCN(c2ccc(S(=O)(=O)N3CCOCC3)cc2NC(=O)COc2ccc(F)cc2Cl)CC1	-61.5%
Cc1ccc(S(=O)(=O)N(Cc2ccc(Cl)cc2)c2ccccc2C(=O)O)cc1	12.3%
CN(C)C=Nc1ncc2c3ccccc3n(CCN(C)C)c2c1C#N	-15.7%
Cc1ccc(NC(=O)CSc2nc3ccccc3c3nc(CCc4c(C)n[nH]c4C)nn23)cc1F	-11.7%
Cc1cc(OCc2nn[nH]n2)c2c3c(c(=O)oc2c1)CCC3	3.12%
OCCCNc1nc(-c2ccc(Cl)cc2)nnc1-c1ccc(Br)cc1	-61.5%
Cn1c(=O)[nH]c2nncnc2c1=O	-13%
CCN(C(=O)[C@@H]1CCCN1C(=O)c1cccs1)c1nc2cc(Cl)ccc2s1	-36%
CNC(=O)/C(=C\c1ccc2c(c1)OCO2)NC(=O)c1ccc(Br)cc1	-56.5%
O=C(CCc1ccncc1)NC1CCCc2c1cnn2-c1ccc(F)cc1F (stereo not shown)	-12.5%
CCCCOc1ccc(N2CC(C(=O)NCc3ccco3)CC2=O)cc1 (stereo not shown)	-14.5%
O=C1N(Cc2cccnc2)C[C@@H]2C[C@@H](c3ccccc3C#Cc3ccccc3)N3CCC[C@@]123	-69.5%
CC1CCc2cc(F)cc3c(O)c(C(=O)NCC4CCCO4)c(=O)n1c23 (stereo not shown)	-13.4%
Cc1cc(C)c2sc(N(CCN(C)C)C(=O)c3c(F)cccc3F)nc2c1.Cl	-2.23%
COc1cccc(N2C(=O)Nc3ccc(Br)cc3C2(O)C(=O)NCCCN(C)C)c1 (stereo not shown)	19.3%
CCC1(CCCC(=O)c2ccc(F)cc2)C(=O)NC(=S)NC1=O	-3.66%
COc1ccc(C(C(=O)NC(C)(C)C)N(Cc2cccnc2)C(=O)CCC(=O)Nc2cc(C)on2)cc1 (stereo not shown)	10.9%
COC(=NC1CCCC1)C(O)c1c[nH]c2ccccc12 (stereo not shown)	-1.61%
CS(=O)(=O)N1CCC(C(=O)Nc2ccc3c(c2)OCO3)CC1	-7.81%
CCN(CC)CCn1c(SCC(=O)NCc2ccco2)nc2c(sc3ccccc32)c1=O	-68.2%
COc1cccc(CC(=O)N2CCCC(CO)(Cc3ccc(F)cc3F)C2)c1 (stereo not shown)	-0.432%

SMILES	hERG current change (%, negative = inhibition) at 10uM
O=C(COC(=O)CNC(=O)c1ccccc1F)Nc1ncc(Cl)cc1Cl	-3.8%
N=c1c(S(=O)(=O)c2ccc(Cl)cc2)cc2c(=O)n3ccccc3nc2n1CC1CCCO1 (stereo not shown)	-13.3%
Cc1oc(-c2ccc(-c3ccccc3)cc2)nc1CN1CCN(CC(=O)N(C)C)CC1	-53%
COc1cc2cc(CN(CCc3cccc(C)c3)C(=S)NCCCN3CCOCC3)c(=O)[nH]c2cc1OC	-66.9%
CCOCCCNC(=O)C1CCN(Cc2ccc(OCc3ccccc3)c(OC)c2)CC1.O=C(O)C(=O)O	-43.3%
CC1(C)Cc2ccccc2-c2nnc(SCc3ccc(C#N)cc3)n21	-58.9%
CCN(CC)CCn1c2c(c(SCC(=O)Nc3ccc(C)c(F)c3)nc1=O)CCCC2	-70.1%
Fc1ccc(CSc2nnc(-c3cnccn3)n2Cc2ccco2)cc1	-52.2%
CCN(CC)CC(=O)N1c2ccccc2Sc2ccc(Cl)cc21.Cl	-10.3%
O=c1[nH]c(=O)n(CCC2=CCCCC2)c(O)c1/C=N/N1CCOCC1	-21.6%
O=C(c1cc(-c2cccnc2)nc2ccc(Cl)cc12)N1CCN(S(=O)(=O)c2cccs2)CC1	-4.28%
COc1ccc(C(C)=O)cc1CSc1nc2cc(C(=O)O)ccc2c(=O)n1Cc1ccccc1	12.7%
COc1ccccc1CNC(=O)C1CCN(C(=O)NC2CCCCC2)CC1	10.6%
COc1ccc(OCC(=O)N2CCN(Cc3ccc(SC)cc3)CC2)cc1.O=C(O)C(=O)O	-50.9%
Cc1ccc(C2(c3ccccc3)NC(=O)N(CC(=O)NCc3ccccc3)C2=O)cc1C (stereo not shown)	-23%
CC(C)(C)c1ccc(OCCC(=O)Nc2cccc(S(=O)(=O)N3CCCCC3)c2)cc1	16.4%
CCN(CC(=O)NCc1cccs1)C(=O)CCOc1ccccc1C	-19.8%
COc1ccc(NC(=S)NCCN2CCC(C)CC2)cc1Cl	-30.5%
O=C(CCS(=O)(=O)c1ccc(F)cc1)N1CCN(c2ccccc2)CC1	-23.2%
O=C(CCCN1CCC(n2c(=O)[nH]c3ccccc32)CC1)c1ccc(F)cc1	-73%
COc1ccc(Cl)cc1NC(=S)NCc1cccnc1	-15.3%
Cc1ccc2nc(N3CCN(C)CC3)c(C#N)cc2c1	-42.3%
OCc1ccccc1OCCCOc1cccc2cccnc12	-3.4%
CC(NC1CCCCC1)C(=O)NN=C(c1ccccc1)c1ccccc1 (stereo not shown)	-32.1%
